High-throughput results from PubChem.
Only some compounds are listed: those with a hit (about 3.8% of all), similar ones and a draw of the others.
PAFAH1B2 inh = PAFAH1B2 enzyme inhibitors, primary screen, biochemical, fluorescence polarization, human | Platelet-activating factor acetylhydrolase IB subunit alpha2 (Homo sapiens), P68402 | recombinant PAFAH1B2, FP-rhodamine activity probe | inhibition, % at 3.39 µM | actives 1.2% (n = 340,000) | AID 492953, 2010;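 active means inhibition above the mean of all tested compounds plus 3 SD, cut at about 24% in these data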;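 further: 0% = enzyme with DMSO and 100% = wells lacking PAFAH1B2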
Target sequence (P68402 whole entry, looked up): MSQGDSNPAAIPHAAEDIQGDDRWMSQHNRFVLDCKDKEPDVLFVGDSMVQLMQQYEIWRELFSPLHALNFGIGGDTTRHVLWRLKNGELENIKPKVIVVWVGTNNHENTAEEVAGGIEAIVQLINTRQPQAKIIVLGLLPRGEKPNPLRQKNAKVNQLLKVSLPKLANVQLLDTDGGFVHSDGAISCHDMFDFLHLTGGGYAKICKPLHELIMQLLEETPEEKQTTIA
PAFAH1B3 FP inh = PAFAH1B3 enzyme inhibitors, primary screen, biochemical, fluorescence polarization, human; actives 0.28% (n = 340,000); Platelet-activating factor acetylhydrolase IB subunit alpha1 (Homo sapiens), Q15102; AID 492972, 2010; recombinant PAFAH1B3, FP-rhodamine probe; inhibition, % at 3.39 µM;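 active means inhibition above the screen-wide average of all tested compounds plus 3 SD, cut at about 25% in these data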;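 further: 0% = enzyme with DMSO only and 100% = wells lacking PAFAH1B3 protein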
Target sequence (Q15102 whole entry, looked up): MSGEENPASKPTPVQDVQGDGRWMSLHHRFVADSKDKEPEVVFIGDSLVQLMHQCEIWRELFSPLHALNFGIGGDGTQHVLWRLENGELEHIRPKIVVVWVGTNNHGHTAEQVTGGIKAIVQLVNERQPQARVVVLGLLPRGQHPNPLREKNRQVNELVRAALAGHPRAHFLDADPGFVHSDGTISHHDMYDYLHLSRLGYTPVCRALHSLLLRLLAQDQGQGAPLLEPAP
PAFAH2 inh = PAFAH2 enzyme inhibitors, primary screen, biochemical, fluorescence polarization, human | Platelet-activating factor acetylhydrolase 2, cytoplasmic (Homo sapiens), Q99487 | recombinant PAFAH2, FP-rhodamine activity probe | inhibition, % at 3.39 µM | actives 0.99% (n = 340,000) | AID 492956, 2010;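 active means inhibition above the mean over all tested compounds plus 3 SD, cut at about 30% in these data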;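 further: inhibitors block probe labeling of enzyme so polarization drops; 0% = enzyme with DMSO and 100% = wells lacking PAFAH2 protein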
DSG3 Ab inh = inhibitors of pemphigus antibody binding to DSG3, primary screen, biochemical, bead-based, flow cytometry, scFv-GFP | actives 0.48% (n = 310,000) | DSG3-coupled beads, scFv-anti-DSG3-GFP binding; stronger effect = lower value | AID 588358, 2011 | binding (percent of control), % at 10 µM | Desmoglein-3 (Homo sapiens), P32926;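 active means binding more than 3 SD below its plate's average and above zero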;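 further: hits lower antibody fragment binding to DSG3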
M18AAP inhibitor = PfM18AAP inhibitors, malaria aminopeptidase, primary screen, biochemical, QFRET, recombinant enzyme; AID 1822, 2009; H-Glu-NHMec fluorogenic cleavage; M18 aspartyl aminopeptidase (Plasmodium falciparum 3D7); inhibition, % at 7.35 µM; actives 1.2% (n = 290,000);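 active means inhibition above the campaign mean inhibition over all tested compounds plus 3 SD, cut at about 28% in these data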;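 further: 0% = plate median of test compound wells and 100% = 2 mM ZnCl2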
pPAFAH inh = pPAFAH enzyme inhibitors, primary screen, biochemical, fluorescence polarization, human | recombinant pPAFAH, FP-rhodamine probe fluorescence polarization | inhibition, % at 3.39 µM | actives 1.5% (n = 330,000);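 active means inhibition above the mean inhibition across the screen plus 3 SD, cut at about 25% in these data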;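 further: inhibitors block binding of the rhodamine activity-based probe so polarization drops; 0% = enzyme with DMSO and 100% = wells lacking pPAFAH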
An asterisk follows results filed as active; . = no result given.

SMILES	PAFAH1B2 inh	PAFAH1B3 FP inh	PAFAH2 inh	DSG3 Ab inh	M18AAP inhibitor	pPAFAH inh
COc1ccc2nc(NNC(=O)C3COc4ccccc4O3)sc2c1 (stereo unspecified)	6	4	-1	109	31*	8
Cc1nnc(Cc2ccccc2)c2n[nH]c(C)c12	.	.	.	105	.	.
O=C(NCCCn1ccnc1)C(Cc1ccccc1)N1C(=O)c2ccccc2C1=O (stereo unspecified)	-2	-1	-4	126	29*	6
CC1(C)CC=CC(COC(=O)c2ccccc2C(=O)O)C1 (stereo unspecified)	29*	7	23	104	.	.
N#CC1=C(N)S[C@H](C(=O)C23CC4CC(CC(C4)C2)C3)[C@H]1c1ccncc1	28*	3	7	.	9	-1
CCOc1ccc(-n2cc(-c3ccccc3)c3c(=O)[nH]cnc32)cc1	2	6	0	96	1	16
O=C(O[C@H]1[C@H](Oc2ccccc2COC(=O)C2(O)C=CCCC2=O)O[C@H](CO)[C@@H](O)[C@@H]1O)c1ccccc1 (stereo partly specified)	.	.	.	.	.	-6
Cc1ccc(C)c(-n2nnc3ccccc3c2=O)c1	.	.	.	97	.	.
O=C(Nc1ccc(-c2csc(Nc3cccc(C(F)(F)F)c3)n2)cc1)c1cc([N+](=O)[O-])cc(C(F)(F)F)c1	24	27*	48*	103	.	-1
O=C(CCCN1C(=O)/C(=C\c2ccccc2)SC1=S)Nc1ccc(O)cc1C(=O)O	64*	3	6	.	-2	13
ClCCn1c(CCl)nc2ccc(Cl)cc21	.	.	.	103	.	.
COc1cc2[nH]c(=S)nc(NCc3cccnc3)c2cc1OC	3	-2	11	101	30*	2
O=C(CSc1ccc(Cl)cc1)Nc1ccccc1	.	.	.	103	.	.
CC(=O)Nc1ccc(Nc2nc3ccccc3nc2NS(=O)(=O)c2ccc(Cl)c([N+](=O)[O-])c2)cc1	23	31*	52*	102	.	.
CCOc1ccc(NC(=O)c2ccc(NC(=O)CSc3nc4ccccc4c(=O)[nH]3)cc2)cc1	-5	2	-3	81*	2	0
Cc1cc(C)cc(N(CC(=O)Nc2ccc(C(F)(F)F)cc2)S(=O)(=O)c2c(C)[nH]c(=O)[nH]c2=O)c1	3	-1	0	103	1	28*
Cc1ccc(S(=O)(=O)NCc2cccnc2)cc1	0	0	-2	98	-6	6
O=C(COc1cccnc1[N+](=O)[O-])Nc1c(Cl)cccc1Cl	3	-3	-2	134	.	5
S=C(N/N=C/c1ccc(Cl)cc1)N1CCOCC1	2	12	1	128	30*	7
Cc1cccc(C)c1OCCNC(=O)c1ccc2ccccc2n1	-2	4	-10	-7.3*	-1	3
CCOc1ccc(OCCSc2nc3ccccc3c(=O)[nH]2)cc1	31*	-6	3	91	2	3
CN(C)Cc1c(C(=O)N/N=C/c2cccc3ccccc23)nnn1-c1nonc1N	-5	2	6	56*	6	8
Cc1cccc(C(O)c2cnc(C)n2Cc2ccccc2)c1 (stereo unspecified)	.	.	.	105	.	.
Cc1cc(C)c(C)c(S(=O)(=O)NC(C)C(=O)O)c1C (stereo unspecified)	2	3	-7	99	-5	-2
COc1ccc(C(=O)N/N=C\c2coc3ccccc3c2=O)cc1	5	1	9	104	20	1
SMILES	PAFAH1B2 inh	PAFAH1B3 FP inh	PAFAH2 inh	DSG3 Ab inh	M18AAP inhibitor	pPAFAH inh
CCCCCCNC(=O)O[C@H]1Cn2c(=O)ccc(=O)n2[C@@H]2CN(S(=O)(=O)c3ccc(C)cc3)C[C@]12O	.	.	.	109	.	.
CCc1nnc(NC(=O)CSc2ccc(-c3ccc(-n4cccn4)cc3)nn2)s1	-4	0	8	77*	.	-2
COc1ccc2[nH]c3c(c2c1)CCN1C(=O)C(CC(=O)NCCC2=CCCCC2)C[C@H](C(=O)N2CCCCC2)[C@@]31CCc1ccccc1 (stereo partly specified)	2	-3	-6	100	.	0
O=C(CNC(=O)c1cccs1)N/N=C/c1c(F)cccc1Cl	0	8	7	106	-1	-2
O=C(Nc1ccnn1C1CCN(C(=O)Cc2ccccc2F)CC1)C1CC1	2	-5	-4	.	-4	2
O=C(NCc1ccccn1)c1ccc(NS(=O)(=O)c2cccc(Cl)c2)cc1	0	4	0	119	-17	.
O=C(NC1CCCCCC1)c1ccc(Br)o1	9	-3	-1	116	-4	1
O=C(O)c1cccc(-n2cccc2/C=C/[N+](=O)[O-])c1	6	19	25	24*	24	29*
COC(=O)[C@@H](NC(=O)c1cc(COc2cncc(Cl)c2)on1)c1ccccc1	4	2	-5	101	-9	0
Cc1ccc(CCNS(=O)(=O)c2ccc3c(c2)N(C)CCO3)cc1	30*	3	1	107	-1	10
CCOc1ccc(/C=N/n2c(C)nc3ccccc3c2=O)cc1	2	11	-3	68*	1	1
CNc1nc(-c2ccccc2)[n+](-c2ccc(C)cc2)s1	-2	6	-6	1.4*	-4	8
Cn1nc(-c2ccc(Cl)cc2)c2cc(C(=O)N3CCN(c4ccccn4)CC3)sc21	-2	15	-8	-3.6*	4	-8
COc1ccc(C(=O)N2[C@@H](C(C)C)COc3cc(Br)ccc3S2(=O)=O)cc1	6	7	-2	99	.	.
Cc1ccc(S(=O)(=O)Nc2ccc3c(c2)C(=O)N([C@H](C)CO)C[C@H](C)[C@@H](CN(C)C(=O)Nc2ccc(C(F)(F)F)cc2)O3)cc1	8	4	7	110	.	25*
Cc1cc(C(=O)Nc2sc3c(c2C#N)CCCC3)no1	3	9	-5	103	5	-1
CCCC[C@@H]1C=C(C(=O)O)[C@H](c2ccc(Cl)cc2)N1S(=O)(=O)c1ccc(C)cc1	28*	5	9	106	.	-1
Cc1ccc(C(C)C)c(OCc2ccc(C(=O)N/N=C/c3ccc(C(=O)O)cc3)cc2)c1	-18	-31	-50	106	-7	-12
COc1ccc(N2CCN(C(=S)Nc3cccc(C)c3C)CC2)cc1	6	4	10	49*	-7	-3
NC(=O)Cc1ccc(C(=O)CSc2nnc(-c3ccncc3)n2C2CC2)s1	6	3	19	.	.	33*
OCCSc1nnc(Nc2ccccc2)s1	1	-1	-7	109	-6	25*
COc1ccc(O)c(/C=N/NC(=O)c2ccc(CSc3nc(C)cc(C)n3)cc2)c1	16	9	1	104	-1	27*
